# Screens: PubChem BioAssay, National Center for Advancing Translational Sciences (NCATS)
# WRN helicase inh: inhibitors of human WRN helicase; AID 651768; WRN helicase unwinding, fluorescent forked duplex, kinetic; actives 0.46% (n = 360,000); Q14191; Potency, µM (series often up to 114 µM), without a hit: top-dose activity change, negative = inhibition, actives largely listed as inhibitors; further: on the % scale 0 is the no-effect control and ±100 the full control effect; nearly all actives have a fitted effect of over 55% in size
#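 WRN at 20 nM final was preincubated with compound for 15 min at room temperature; reaction started with 100 nM forked duplex oligonucleotide carrying fluorophore and quencher plus 2 mM ATP (final). Unwinding followed kinetically by red fluorescence (ex 525/em 598 nm).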
# POLB inh: blocks human DNA polymerase beta activity; Pol beta primer extension/strand displacement, fluorescence kinetic; Potency, µM (doses to about 114 µM), without a hit: at the top dose activity change, negative = inhibition, most hits filed as inhibitors; actives 1.3% (n = 340,000); AID 485314; P06746; further: on the % scale 0 is the no-effect control and ±100 the full control effect
#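 Preincubation: enzyme (10 nM) with compound, 15 min, RT. Reaction: substrate added to 50 nM final. Reads: 0 and 10 min. Analysis: normalized, Hill fit.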
# L3MBTL1 block: inhibitors of human L3MBTL1; Q9Y468; AlphaScreen L3MBTL1–H3K9me1 peptide binding; Potency, µM (highest dose often 57.1 µM), for inactives: top-dose activity, negative = inhibition, actives largely listed as inhibitors; actives 0.66% (n = 230,000); AID 485360; further: on the % scale 0 is the no-effect control and ±100 the full control effect; nearly all actives have a fitted effect of over 60% in size
#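 Displacement of a biotinylated histone H3(1-15) peptide monomethylated at Lys9 (75 nM) from L3MBTL1 (50 nM) was measured by AlphaScreen after a 30 min room-temperature compound incubation; cefsulodin titration served as intraplate control.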
# Pol eta inh: inhibitors of human DNA polymerase eta | AID 588591 | actives 1.2% (n = 390,000) | Q9Y253 | Potency, µM (series often up to 114 µM), for the others: at the top dose activity change, negative = inhibition, actives largely listed as inhibitors | recombinant Pol eta, fluorescent DNA replication assay; further: on the % scale 0 is the no-effect control and ±100 the full control effect
# Target sequence (Q9Y253 whole entry, looked up): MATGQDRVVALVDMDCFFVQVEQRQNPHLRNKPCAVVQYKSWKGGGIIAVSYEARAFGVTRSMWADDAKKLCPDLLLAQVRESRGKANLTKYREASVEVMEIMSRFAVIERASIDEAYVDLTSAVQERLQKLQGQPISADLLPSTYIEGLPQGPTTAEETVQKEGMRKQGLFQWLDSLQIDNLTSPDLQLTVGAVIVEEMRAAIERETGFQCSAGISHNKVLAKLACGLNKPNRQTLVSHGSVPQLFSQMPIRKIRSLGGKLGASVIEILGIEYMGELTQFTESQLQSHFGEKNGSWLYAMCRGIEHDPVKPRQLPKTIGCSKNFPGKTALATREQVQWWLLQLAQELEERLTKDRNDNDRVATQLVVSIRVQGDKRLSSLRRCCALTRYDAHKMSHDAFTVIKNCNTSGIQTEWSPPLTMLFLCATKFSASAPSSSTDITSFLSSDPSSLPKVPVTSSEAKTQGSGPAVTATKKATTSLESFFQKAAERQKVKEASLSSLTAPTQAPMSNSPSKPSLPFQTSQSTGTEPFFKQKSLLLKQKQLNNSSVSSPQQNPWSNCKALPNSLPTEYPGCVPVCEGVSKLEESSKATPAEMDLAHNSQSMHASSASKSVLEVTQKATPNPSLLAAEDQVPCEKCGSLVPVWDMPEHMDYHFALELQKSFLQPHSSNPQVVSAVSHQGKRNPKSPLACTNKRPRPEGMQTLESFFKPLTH
#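 Pol eta (10 nM) was preincubated with compounds for 15 min at room temperature, after which fluorescent replication substrate (50 nM final) was added to start the reaction. Fluorescence was read kinetically at 0 and 10 min.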
# Pol kappa inh: inhibitors of human DNA polymerase kappa. Q9UBT6. actives 0.53% (n = 400,000). purified Pol kappa, fluorescent DNA synthesis assay, 10 min. Potency, µM (top dose mostly 107 µM), without a hit: top-dose activity, negative = inhibition, hits mostly inhibitors; further: on the % scale 0 is the no-effect control and ±100 the full control effect
#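 Activity was followed as the change in fluorescence between reads at 0 and 10 min after starting the reaction with 50 nM substrate. Beforehand, 10 nM polymerase had been preincubated with compound for 15 min at room temperature.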
# POLI inh: DNA polymerase iota (human) inhibition | Q9UNA4 | Pol iota fluorescent replication assay, 10 min | Potency, µM (top dose mostly 115 µM), for inactives: top-dose activity, negative = inhibition, most hits filed as inhibitors | actives 1% (n = 390,000) | AID 588590
#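 Fluorescent replication assay read twice, at 0 min and 10 min after adding 50 nM (final) substrate. Enzyme (10 nM) and compounds were first incubated 15 min at room temperature; enzyme-free buffer wells were negative controls.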
# * = called active by the depositor; ? = inconclusive; nt = no result given; [ ] = dose if it differs, or a comment. Shown are actives, neighbours in structure and some others; about 2.5% of the full set was active somewhere. The call rests on the fitted dose curve; in most records, active means well fitted curve in the direction sought with a large enough effect; inconclusive means small, poorly fitted or top-dose-only effect, or another doubt; inactive means no such curve, though single readings can be large; an effect the other way counts as inactive or inconclusive. Potency means the concentration at half of the fitted maximal effect.
SMILES,WRN helicase inh,POLB inh,L3MBTL1 block,Pol eta inh,Pol kappa inh,POLI inh
COc1cc(/C=C2\SC(=S)N(NS(=O)(=O)c3ccccc3)C2=O)ccc1O,50µM*,-40%,-4%,?,-14%,32µM*
CC(=O)N1CCN(c2ccc(NCc3ccc(C)s3)cc2)CC1,8%,4%,?,-16%,-5%,50µM*
COc1cc(/C=C2\SC(=S)N(NC(=O)c3ccncc3)C2=O)ccc1O,50µM*,-6%,-26%,?,-29%,22µM*
COc1cccc(/C=N/Nc2nnc(C)n2N)c1OCc1ccccc1Cl,-18%,-2%[57.1 µM],10%,-7%,-6%,20µM*
CC1=NN(c2ccccc2)C(=O)/C1=C/c1ccc(Cl)cc1,3%[11.6 µM],-29%,?,-2%,2%,?
COc1cc(C=O)ccc1OCCOCCOc1ccc(Cl)cc1Cl,-18%,nt,nt,-17%,-10%,-1%
Cc1ccn2c(=O)nc(SCC(=O)Nc3ccc4c(c3)OCO4)nc2c1,-35%,nt,?,?,-24%,35µM*
CCOc1cc(/C=C2\SC(=S)N(NS(=O)(=O)c3ccc(C)cc3)C2=O)ccc1O,50µM*,nt,nt,?,?,?
O=[N+]([O-])c1nccn1CC(O)CO (stereo not drawn),-5%,nt,nt,nt,nt,nt
CCOC(=O)CSc1nc(COc2ccccc2)nc2ccccc12,0%,-15%,29%,-11%,-1%,-27%
COC(=O)c1sc(-c2ccc(C(C)(C)C)cc2)cc1NC(=O)CSCC(=O)O,-4%[11.6 µM],-7%,nt,89µM*,9%,79µM*
O=C1CS(=O)(=O)N(Cc2cccc(F)c2)c2ccc(Br)cc21,-16%,nt,-1%,0%,4%,?
CCCCN(CCCC)CCNC(=O)Cn1nc(CC)n2c(cc3sc(C)cc32)c1=O,nt,45%,nt,-10%,-6%,25µM*
COc1cccc(N2CCN(c3c(C#N)c(C(F)(F)F)nn3C)CC2)c1,-14%,-24%,nt,-5%,-12%,10%
Cc1ccc(S(=O)(=O)Oc2cccc(/C=N/Nc3ccc(C(=O)O)cc3)c2)cc1,-15%,-9%,-14%,79µM*,5%,1%
CC1CC1C(=O)OCC(=O)Nc1ncc(Cl)cc1Cl (stereo not drawn),?,nt,?,28µM*,?,14µM*
CN(C)CCN1CCN(C2CN(Cc3cn(Cc4ccc(Cl)cc4)nn3)S(=O)(=O)C2)CC1 (stereo not drawn),-5%,nt,nt,nt,nt,nt
Cc1cc(=O)[nH]c(/N=C(\N)Nc2cccc3ccccc23)n1,-33%,22µM*,6%,?,-4%,?
C[C@@H]1NC(=O)c2cc([N+](=O)[O-])cc(I)c2OCC[C@@H](C(N)=O)NC(=O)[C@H](CCCCN)NC1=O,6%,-1%,2%,-6%,-8%,-13%
COc1ccc(NC(=O)CNC(=O)Cn2c(C)cc3ccccc3c2=O)cc1OC,-19%,32µM*,nt,-25%,6%,38%
O=C(O)C1CCCCC1C(=O)Nc1nc(-c2ccc(Cl)s2)cs1 (stereo not drawn),-30%,16µM*,-2%,45µM*,?,?
CC(=O)c1cccc(NC(=O)c2ccc(-c3ccccc3[N+](=O)[O-])o2)c1,-21%[57.1 µM],-3%,-18%,-13%,-8%,22%
CC(=O)COc1ccc2c(c1C)O/C(=C\c1ccco1)C2=O,-10%,45µM*,nt,22µM*,?,?
COCCCN1C(=O)C(CC(=O)NC(c2ccccc2)c2ccccc2)CC(C(=O)N(C(C)C)C(C)C)=C1C (stereo not drawn),-6%,nt,nt,nt,nt,nt
O=C(COc1ccc(/C=N/NC(=O)c2cccnc2)cc1)Nc1ccccc1,-26%,32µM*,nt,?,-1%,49%
O=C(NCc1cccnc1)Nc1ccccc1C(F)(F)F,5%,24%,nt,-6%,11%,0%
